Data: PubChem BioAssay AID588342 (National Center for Advancing Translational Sciences (NCATS), 2011)
Screen size: about 360,000 compounds; about 25,000 (6.9%) were called active. Another 9% or so got no clear call; they are omitted. Calls follow the shape of the dose curve; as a rule, active = well fitted inhibition curve with a large enough effect; inconclusive = small, poorly fitted or top-dose-only effect; inactive = flat fitted curve, though single readings scatter. Many of the other results were omitted from the sample, so actives are more common in it than they were.

Biological target: Luciferin 4-monooxygenase (Photinus pyralis) (UniProt P08659)
Assay: qHTS profiling assay for firefly luciferase inhibitor/activator using purifed enzyme and Km concentrations of substrates (counterscreen for miR-21 project); also: nearly all actives have a fitted effect of over 55% in size;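 as to activity change, negative = inhibition: plate controls were vehicle for no effect and reference inhibitor for full effect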
Settings: purified FLuc, luminescence inhibition; series mostly up to 57.5 µM; activity change, negative = inhibition: at the top concentration
Procedure, shortened: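 Purified P. pyralis luciferase (10nM final) with 10uM D-luciferin and 10uM ATP (Km levels) in 50mM Tris acetate pH 7.5, 10mM Mg acetate, 0.01% Tween-20, 0.05% BSA; qHTS 6-point titration, ~60 µM downward; luminescence read.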
Potency is read from the fitted curve at half-maximal effect.

Luciferin 4-monooxygenase (Photinus pyralis), sequence (P08659 whole entry, looked up): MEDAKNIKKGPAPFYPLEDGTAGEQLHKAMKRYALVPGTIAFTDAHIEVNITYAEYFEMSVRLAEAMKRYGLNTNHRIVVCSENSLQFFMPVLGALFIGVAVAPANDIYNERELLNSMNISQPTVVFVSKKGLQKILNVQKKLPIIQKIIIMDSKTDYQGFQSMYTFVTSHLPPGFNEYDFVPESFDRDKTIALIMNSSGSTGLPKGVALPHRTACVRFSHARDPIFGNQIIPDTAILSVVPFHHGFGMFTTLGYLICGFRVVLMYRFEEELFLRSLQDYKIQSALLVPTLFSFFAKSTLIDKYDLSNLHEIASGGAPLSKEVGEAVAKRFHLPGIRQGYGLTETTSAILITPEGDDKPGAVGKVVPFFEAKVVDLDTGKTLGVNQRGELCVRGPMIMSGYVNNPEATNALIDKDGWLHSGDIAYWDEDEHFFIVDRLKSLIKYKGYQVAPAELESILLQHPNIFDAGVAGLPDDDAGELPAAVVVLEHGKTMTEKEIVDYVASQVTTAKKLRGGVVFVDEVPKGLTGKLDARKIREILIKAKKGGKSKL

SMILES | activity change, negative = inhibition | Potency
Cc1ccc(-c2nnc(Nc3ccc(OCC(N)=O)cc3)c3ccccc23)cc1S(=O)(=O)NCC1CCCO1 (stereo unspecified) | -26.1% (inactive) | 
CN(C(=O)CSc1nc2ccc(NC(=O)COc3ccccc3)cc2s1)c1ccccc1 | -14.5% (inactive) | 
CCC(C(=O)Nc1ccc2c(c1)OCCO2)c1ccccc1 (stereo unspecified) | -16.1% (inactive) | 
Cc1ccc(CSc2oc(-c3cccs3)nc2S(=O)(=O)c2ccc(C)cc2)cc1 | 6.28% (inactive) | 
Cc1cccn2c(=O)c(C=O)c(Nc3ccc(S(N)(=O)=O)cc3)nc12 | 0.613% (inactive) | 
Cc1[nH]n(C(N)=S)c(=O)c1N=Nc1ccc(Cl)cc1Cl |  | 10.7 µM (active)
CCCc1nn2c(=O)cc(COC(=O)c3ccc(NC(=O)COc4ccc(F)cc4)cc3)nc2s1 | -4.99% (inactive) | 
Nc1nnn(CC(=O)N/N=C/c2ccc(O)cc2)n1 | -1.83% (inactive) | 
CNC(=O)COC(=O)c1cc(-c2ccc(OC)cc2)nc2ccccc12 |  | 5.36 µM (active)
CC(=O)c1ccccc1NC(=O)C1CC(=O)N(c2ccc3c(c2)OCCO3)C1 (stereo unspecified) | -0.95% (inactive) | 
COc1ccccc1OCCOc1ccc(/C=C2\C(=N)N3N=C(C)SC3=NC2=O)cc1 | -12.2% (inactive) | 
O=C(NCCCN1CCCC1=O)c1ccc(S(=O)(=O)Nc2ccccc2)cc1 | -0.641% (inactive) | 
COc1cc(CN2CCC(C(N)=O)CC2)ccc1OCc1ccccc1 |  | 10.7 µM (active)
COC(=O)c1cccc(NC(=O)c2cccc(N3C(=O)CCC3=O)c2)c1 | -12.1% (inactive) | 
C=CCSc1nsc(NC(=O)Nc2cccc(C(C)=O)c2)n1 |  | 15.1 µM (active)
COC(=O)c1cc2occc2n1Cc1nc(-c2ccc(C)cc2)oc1C | 4.5% (inactive) | 
COC(=O)c1ccccc1NC(=S)NC(=O)c1ccccc1F | -17.6% (inactive) | 
Nc1ccc2nn(-c3ccc(Cl)cc3)nc2c1 |  | 0.757 µM (active)
CCCCN(C)CCCNC(=O)c1cc(-c2cccs2)nc2ccccc12 | -1.53% (inactive) | 
Cc1cnc(CN(C)C(=O)C2CCC(=O)N(CCc3cccc(F)c3)C2)[nH]1 (stereo unspecified) | 0.959% (inactive) | 
CCOc1ccccc1NC(=O)Cc1cccs1 | -0.362% (inactive) | 
COc1cc(N=Cc2c(O)c3ccccc3oc2=O)c(OC)cc1Cl | 0.283% (inactive) | 
CN(C(=O)COC(=O)c1ccc(Br)o1)c1c(N)n(Cc2ccccc2)c(=O)[nH]c1=O | -17% (inactive) | 
CC(=O)Nc1ccc(NC(=O)CSc2ncnc3c2cnn3Cc2ccccc2)cc1 | -2.73% (inactive) | 
CN1CCN(c2ccc(NC(=O)c3ccccc3)cc2)CC1 |  | 10.7 µM (active)
O=C(Nc1ccccc1C(=O)Nc1ccncc1)c1ccc([N+](=O)[O-])cc1 |  | 19 µM (active)

SMILES | activity change, negative = inhibition | Potency
CCOc1ccc(OCc2ccc(C(=O)N(C)c3ccccc3)o2)cc1 | -13.9% (inactive) | 
CN(C)c1ccnc2sc3c(=O)n(Cc4ccccc4)cnc3c12 | 3.33% (inactive) | 
Cc1cc(-c2ccccc2)n2nc(C)c(-c3ccccc3)c2n1 |  | 16.9 µM (active)
CC1=C(C(=O)N2CCN(c3cccc(C(F)(F)F)c3)CC2)C2(CCCCC2)OC1=O | -5.3% (inactive) | 
CCc1ccc(NC(=O)N2CCN(c3ccccc3)CC2)cc1 | -19.9% (inactive) | 
CC(=O)C1C(c2ccc(Cl)cc2)c2c(n[nH]c2C)CC1(C)O (stereo unspecified) | 3.98% (inactive) | 
CCCOc1ccccc1-c1nc(SCCC(=O)O)n[nH]1 | -0.6% (inactive) | 
O=C1N/C(=N\N=C\c2ccco2)SC1Cc1ccc(F)cc1 (stereo unspecified) | -0.419% (inactive) | 
COC(=O)c1ccc(NC(=O)c2ccccc2NS(=O)(=O)c2ccccc2)cc1 |  | 16.9 µM (active)
O=C(CSc1nc(Nc2ccc(F)c(F)c2)c2ccccc2n1)c1ccc(Cl)cc1 | -3.03% (inactive) | 
Cc1ccn(-c2cccc(-n3ccc(C)n3)n2)n1 |  | 3.38 µM (active)
CCOc1ccc(CCNC(=O)c2csc3c2CCCCC3)cc1 | -5.62% (inactive) | 
O=C(CSc1nc2ncccc2[nH]1)Nc1ccc2c(c1)OCCO2 |  | 15.1 µM (active)
Cc1ccc(CC(=O)Nc2ccc(S(=O)(=O)N3CCOCC3)cc2)cc1C | -1.84% (inactive) | 
CC(=O)N/C(=C/c1ccc(Cl)cc1)C(=O)NCCc1c[nH]c2ccccc12 | -0.391% (inactive) | 
CSc1ncccc1C(=O)NCc1ccccc1Cl | 4.91% (inactive) | 
Cc1cc(-c2n[nH]c(=S)n2/N=C/C(Br)=C/c2ccccc2)n[nH]1 | -6.14% (inactive) | 
Cc1ccc(OCC(=O)OCc2cc(=O)n3nc(C4CC4)sc3n2)cc1 | -5.96% (inactive) | 
COc1ccccc1C(=O)NCCC(=O)N(C)Cc1cccnc1 | -1.3% (inactive) | 
CCCS(=O)(=O)N1CCC(n2c(C(F)(F)F)nc3cccnc32)CC1 | -6.09% (inactive) | 
Cc1ccc(C(=O)Nc2c(C(=O)NC(C)(C)C)oc3ccccc23)cc1 | 2.44% (inactive) | 
O=C(c1cc(COc2c(F)cccc2F)on1)N1CCSCC1 |  | 19 µM (active)
CCOc1ccc(-n2c(SCC(=O)NCc3ccccc3)nc3n[nH]c(C)c3c2=N)cc1 | -0.652% (inactive) | 
Cc1cccc2c(=O)cc(CSc3ccccc3NC(=O)C(C)C)[nH]c12 | -4.14% (inactive) | 
Cc1cc(Nc2cccc(C(F)(F)F)c2)nc2ccc(NC(=O)c3ccc(=O)[nH]c3)cc12 | 1.3% (inactive) | 
Cc1ccc(-n2c(C)nnc2SCC(=O)NC2CC2)cc1 | -4.89% (inactive) | 

SMILES | activity change, negative = inhibition | Potency
Nc1[nH][nH]c(=O)c1N=Nc1ccc2c(c1)OCO2 |  | 13.5 µM (active)
O=C(/C=C\c1ccc2c(c1)OCO2)NC1(C(=O)Nc2ccc3c(c2)OCCO3)CCCCC1 | -3.09% (inactive) | 
Cn1nnc(NC(=S)NC(=O)c2ccccc2)n1 |  | inactive
COc1ccc(OC)c(CNC(=O)Cn2nc(C)c3c(C)n(-c4ccc(C)cc4)nc3c2=O)c1 | 1.75% (inactive) | 
COc1ccc2cc(-c3nc(Cl)c4c5c(sc4n3)CC(C)CC5)c(=O)oc2c1 (stereo unspecified) | -5.25% (inactive) | 
COc1cccc(/C=N/Nc2cc(C)nc(-c3ccccc3O)n2)c1O |  | 7.57 µM (active)
COc1ccccc1N1CCN(C(=O)C2CCN(S(=O)(=O)c3c(C)noc3/C=C/c3ccc(C)cc3)CC2)CC1 | -0.999% (inactive) | 
CCOC(=O)c1c(C)[nH]c(C)c1S(=O)(=O)N(C)CC(=O)N1CCN(c2ccccc2)CC1 | -1.32% (inactive) | 
O=C(COC(=O)Cc1c[nH]c2ccccc12)NCCc1ccccc1 | 4.44% (inactive) | 
COC(=O)c1cc(NC(=O)CCS(=O)(=O)c2cc(Br)cc3c2N(C(=O)C2CC2)CC3)cc(C(=O)OC)c1 | -5.07% (inactive) | 
COc1cc(Cl)c(C)cc1NC(=O)CCc1nc2cccnc2n1Cc1cccs1 | -15.4% (inactive) | 
Cc1ccc(C2C=C(c3ccc(Cl)cc3)Nc3nc(NC(=O)CCC(=O)O)nn32)cc1 (stereo unspecified) | -0.821% (inactive) | 
O=C(CN1C(=O)S/C(=C\c2ccccc2Cl)C1=O)NC1C=CS(=O)(=O)C1 (stereo unspecified) | -2.59% (inactive) | 
Cc1ccc(-c2cn(S(=O)(=O)c3cccc([N+](=O)[O-])c3)nc2N)cc1 | 0.0034% (inactive) | 
Cc1nn(-c2ccccc2)c(C)c1NC(=O)CCl | -1.67% (inactive) | 
COc1ccccc1NC(=O)C1=C(C)NC(=O)NC1c1ccc(C)s1 (stereo unspecified) | -1.32% (inactive) | 
COc1cc(OC)c(C(=O)Nc2ccc(N(C)C)cc2)cc1OC |  | 10.7 µM (active)
CC(C)N(Cc1nnc(-c2ccccc2Br)o1)C(=O)c1cc(Cl)nc2ccccc12 | 4.54% (inactive) | 
Cc1ccc(C)c(S(=O)(=O)n2nc(C)c(S(=O)(=O)N3CCC(C)CC3)c2C)c1 | -16.4% (inactive) | 
O=C(Nc1ccccc1Cl)N1CCC(CN2CCCC2)CC1 | -1.17% (inactive) | 
CCN(CC)S(=O)(=O)c1ccc(N2CCOCC2)c(NC(=O)C2CSC3(C)CCC(=O)N23)c1 (stereo unspecified) | -0.501% (inactive) | 
CCN(C(=O)CSc1nc(N)cc(=O)[nH]1)C1CCS(=O)(=O)C1 (stereo unspecified) | -2.15% (inactive) | 
O=S(=O)(Nc1ccc2cn[nH]c2c1)c1ccccc1 | -3.45% (inactive) | 
Cc1ccc(N2CC(C(=O)Nc3ccc(N(C)C)cc3)CC2=O)cc1Cl (stereo unspecified) | -2.6% (inactive) | 
O=C(/C=C/c1ccco1)NC(=S)N1CCCCC1 | -16.9% (inactive) | 
COc1ccc(CNC(=O)c2cc3c(s2)-c2ccccc2OC3)cc1 | -6.91% (inactive) | 

SMILES | activity change, negative = inhibition | Potency
CN1C(=O)/C(=C\c2cc(Br)cs2)c2ccccc21 |  | 4.26 µM (active)
Cc1occc1-c1nnc(SCC(=O)NC2(C#N)CCCC2)n1C | -1.51% (inactive) | 
O=C(CN1CCc2ccccc2C1)Nc1cccc(S(=O)(=O)N2CCOCC2)c1 | 0.0865% (inactive) | 
O=C(CSc1nccn1Cc1ccc(Cl)cc1)NCc1ccccc1 | -9.76% (inactive) | 
COc1ccccc1NC(=O)c1ccc(N2CC3CC(C2)c2cccc(=O)n2C3)c(NC(=O)c2cccnc2)c1 (stereo unspecified) | 0.549% (inactive) | 
CC(=O)c1ccc(N2Cc3ccccc3C2)cc1 |  | 10.7 µM (active)
O=C(OCc1cc(=O)n2ccsc2n1)C1(c2ccc(Cl)cc2)CC1 | 2.5% (inactive) | 
CC(C)=C1SC(N2CCN(c3ccc(C)c(Cl)c3)CC2)=NC1=O | -0.828% (inactive) | 
Cc1ccc(-c2nn3c(=O)cc(CN4CCN(S(=O)(=O)c5ccc(Cl)cc5)CC4)nc3s2)cc1 | -1.26% (inactive) | 
CCOc1ccc(NC(=O)CC(Cc2ccc(Cl)cc2)C(=O)O)cc1 (stereo unspecified) | 6.23% (inactive) | 
O=C(NCCc1ccccc1)c1ccc2c(c1)N(Cc1ccc(F)cc1)C(=O)c1ccccc1S2(=O)=O | -0.75% (inactive) | 
COc1ccc(-c2nc(Cn3c(=O)cc(C)c4c(C)nn(-c5ccccc5)c43)c(C)o2)cc1OC | -0.0045% (inactive) | 
CC(C)CN(C(=O)CSc1nncn1C)C1CCS(=O)(=O)C1 (stereo unspecified) | 0.606% (inactive) | 
COc1cccc(C(=O)c2cc3ccc(O)cc3oc2=O)c1 |  | 12 µM (active)
CCc1cc2c(N3CCN(c4nnc(CC)s4)CC3)ncnc2s1 | -1.27% (inactive) | 
CCOC(=O)/C=c1\s/c(=C\c2ccc(C#N)cc2)c(=O)n1CC(=O)Nc1cccc(C)c1C | 2.08% (inactive) | 
Cc1ccc(C(C)C)c(OCCSc2nc3ccccc3n2CC(=O)O)c1 | -0.728% (inactive) | 
Cc1nnc(C)n1/N=C/c1ccc(C(C)C)cc1 | -14.6% (inactive) | 
Cc1cc2c(cc1S(=O)(=O)CCC(=O)Nc1ccc(OC(F)(F)F)cc1)OCC(=O)N2 | -15.7% (inactive) | 
Cn1c(SCc2nc3ccccc3s2)nnc1-c1ccc2c(c1)OCO2 | -1.94% (inactive) | 
CCN(CC)S(=O)(=O)c1ccc2c(c1)N(CC(=O)NCc1ccccc1)C(=O)CS2 | -0.306% (inactive) | 
Cc1ccc(NC(=O)CSc2nc(CSc3ccc(C)cc3)cc(=O)[nH]2)cc1 |  | 21.3 µM (active)
CN(C)c1ccnc2sc(C(=O)c3ccccc3)c(N)c12 |  | 5.36 µM (active)
